From the supplement of paper PMC13380429

What was measured:
[1] = system: Vero E6 infected with SARS-CoV-2; test: morphology score (similarity to uninfected cells); higher = more like uninfected cells; settings: 24 h
[2] = system: Vero E6 infected with SARS-CoV-2; test: SARS-CoV-2 infection rate relative to infected DMSO; higher = more infection, active = 60 or less; settings: 24 h

Row | SMILES | morphology score [1] | SARS-CoV-2 infection rate [2]
1 | CCOC(=O)[C@H](CCc1ccccc1)N[C@@H](C)C(=O)N1C(=O)N(C)C[C@H]1C(=O)O [imidapril] (10 µM) | -0.0373 | 117% (inactive)
2 | OCCN1C[C@H](O)[C@@H](O)[C@H](O)[C@H]1CO [miglitol] (10 µM) | 0.11 | 106% (inactive)
3 | Cc1ccc(NCCCc2ccccc2)c(N)c1 [NFKB-activation-inhibitor-II] (10 µM) | 0.238 | 102% (inactive)
4 | O=C(C[C@H]1CC(c2ccc(F)cc2F)=NO1)N1CCOCC1 (racemic) (10 µM) | 0.00815 | 103% (inactive)
5 | C[C@H]1CC[C@H](n2c3cnccc3c3cnc(Nc4ccc5c(n4)CCN(C(=O)CO)C5)nc32)CC1 (10 µM) | 0.0031 | 110% (inactive)
6 | CC(C)OC(=O)[C@H](C)N[P@](=O)(CO[C@H](C)Cn1cnc2c(N)ncnc21)Oc1ccccc1 [tenofovir-alafenamide] (10 µM) | -0.0883 | 106% (inactive)
7 | C=CCN1C[C@H](C(=O)N(CCCN(C)C)C(=O)NCC)C[C@@H]2c3cccc4[nH]cc(c34)C[C@H]21 [cabergoline] (10 µM) | 0.0903 | 104% (inactive)
8 | COc1cc2ncnc(Nc3cccc(Cl)c3F)c2cc1OC(=O)N1CCN(C)C[C@H]1C (10 µM) | -0.178 | 114% (inactive)
9 | C[C@@H](O)[C@H]1C(=O)N2C(C(=O)O)=C(S[C@@H]3CN[C@H](C(=O)N(C)C)C3)[C@H](C)[C@H]12 [meropenem] (10 µM) | 0.0366 | 104% (inactive)
10 | C[C@@H]1CCCN1CCc1cc2cc(-c3ccc(C#N)cc3)ccc2o1 (10 µM) | 0.44 | 80.5% (inactive)
11 | Cc1cc(Nc2cc(CN3CCOCC3)c3nc(C)c(Cc4ccc(Cl)cc4F)n3n2)n[nH]1 (0.833333 µM) | -0.0116 | 107% (inactive)
12 | O=C(C1CC1)N1CC[C@@H](Cc2n[nH]c(=O)n2-c2ccc(-c3ccc4occc4c3)cc2)C1 (10 µM) | 0.269 | 90.5% (inactive)
13 | COC[C@H]1OC(=O)c2coc3c2[C@@]1(C)C1=C(C3=O)[C@@H]2CCC(=O)[C@@]2(C)C[C@H]1OC(C)=O [wortmannin] (0.833333 µM) | 0.26 | 79.5% (inactive)
14 | CC(C)(C)C(=O)CN1C(=O)[C@H](NC(=O)Nc2cccc(C(=O)O)c2)CN(C2CCCCC2)c2ccccc21 [nastorazepide] (10 µM) | -0.0136 | 104% (inactive)
15 | Cc1ccc(S(=O)(=O)n2c(N)nc3ccccc32)cc1 (10 µM) | -0.0202 | 108% (inactive)
16 | O=C(Cc1ccc(-c2ccc(OCCN3CCOCC3)cc2)cn1)NCc1ccccc1 (10 µM) | -0.5 | 112% (inactive)
17 | O=C(c1ccc(-c2ccc(Cl)cc2)o1)N(Cc1ccccn1)c1ccc(N2CCNCC2)cc1 (0.833333 µM) | 0.128 | 106% (inactive)
18 | N=C(N)NC(=N)NCCc1ccccc1 [phenformin] (10 µM) | 0.0321 | 110% (inactive)
19 | CC1=NN(c2ccc(C)c(C)c2)C(=O)/C1=N\Nc1cccc(-c2cccc(C(=O)O)c2)c1O [eltrombopag] (10 µM) | 0.143 | 99% (inactive)
20 | CCN(CC)CCOC(=O)c1ccc(N)cc1 [procaine] (10 µM) | -0.107 | 115% (inactive)

Row | SMILES | morphology score [1] | SARS-CoV-2 infection rate [2]
21 | N#CCNC(=O)c1ccc(-c2ccnc(Nc3ccc(N4CCOCC4)cc3)n2)cc1 (0.833333 µM) | 0.412 | 103% (inactive)
22 | CNC(=O)[C@@H](c1ccccc1)N1CCc2cc(OC)c(OC)cc2[C@@H]1CCc1ccc(C(F)(F)F)cc1 [almorexant] (10 µM) | -0.0542 | 105% (inactive)
23 | C[N+](C)(C)CCCCCCCCCC[N+](C)(C)C [decamethonium] (10 µM) | 0.0864 | 108% (inactive)
24 | C=CC(=O)Nc1cccc(Oc2nc(Nc3ccc(N4CCN(C)CC4)cc3)ncc2Cl)c1 (10 µM) | -0.115 | 118% (inactive)
25 | COCCCOc1cc(C[C@@H](C[C@H](N)[C@@H](O)C[C@H](C(=O)NCC(C)(C)C(N)=O)C(C)C)C(C)C)ccc1OC [aliskiren-hemifumarate] (10 µM) | -0.0367 | 110% (inactive)
26 | CC[C@H](CO)Nc1nc(NCc2ccccc2)c2ncn(C(C)C)c2n1 [roscovitine] (10 µM) | -0.0602 | 96% (inactive)
27 | C#CC[C@H](c1nc2cc(Cl)ccc2c(=O)n1Nc1ccccc1)N(CCCN)C(=O)c1cccc(Cl)c1F (0.833333 µM) | -0.0173 | 112% (inactive)
28 | CC(=O)O[C@H]1C(=O)[C@@]2(C)[C@H]([C@H](OC(=O)c3ccccc3)[C@]3(O)C[C@H](OC(=O)[C@H](O)[C@@H](NC(=O)c4ccccc4)c4ccccc4)C(C)=C1C3(C)C)[C@]1(OC(C)=O)CO[C@@H]1C[C@@H]2O [paclitaxel] (10 µM) | 0.00639 | 108% (inactive)
29 | CC(=O)N1CCN(CCOc2ccc(C3CCN(C4=Nn5c(nnc5C(F)(F)F)CC4)CC3)cc2)CC1 (0.833333 µM) | 0.0218 | 98.5% (inactive)
30 | Cc1cc2nc3c(=O)[nH]c(=O)nc-3n(C)c2cc1C=O (10 µM) | 0.102 | 100% (inactive)
31 | CNC(=O)c1cc(Oc2ccc(NC(=O)Nc3cc(C(C)(C)C)nn3-c3ccc4ncccc4c3)c(F)c2)ccn1 [rebastinib] (0.833333 µM) | 0.567 | 106% (inactive)
32 | C=CCc1ccc(O)c(-c2cc(CC=C)ccc2O)c1 [magnolol] (10 µM) | 0.249 | 108% (inactive)
33 | CC(ONC(=O)c1cc(C(F)(F)F)cc(C(F)(F)F)c1)C(=O)Nc1ccc(Cl)cc1 (stereo unspecified) (10 µM) | 0.227 | 89.5% (inactive)
34 | CC1Cc2ccccc2N1NC(=O)c1ccc(Cl)c(S(N)(=O)=O)c1 (stereo unspecified) [indapamide] (10 µM) | 0.0243 | 112% (inactive)
35 | CCOC(CN1CCN(CC(C)C(=O)c2ccccc2)CC1)c1ccccc1 (stereo unspecified) [eprazinone] (10 µM) | 0.35 | 96% (inactive)
36 | O=C(CC(c1ccccc1)c1ccccc1)N1CCN(C(c2ccccc2)c2ccccc2)CC1 (10 µM) | 0.0825 | 102% (inactive)
37 | CCCCCCCC/C=C\CCCCCCCC(=O)N[C@@H](CO)Cc1ccc(O)cc1 (10 µM) | 0.123 | 104% (inactive)
38 | Oc1ccc2c3c1O[C@H]1c4c(c5ccccc5n4Cc4ccccc4)C[C@@]4(O)[C@@H](C2)N(CC2CC2)CC[C@]314 [N-benzylnaltrindole] (0.833333 µM) | 0.148 | 102% (inactive)
39 | NCC(=O)Nc1ccc(-n2nc(C(F)(F)F)cc2-c2ccc3c(ccc4ccccc43)c2)cc1 (0.833333 µM) | -0.089 | 99.5% (inactive)
40 | C=C1C[C@]23C[C@@]1(O)CC[C@H]2[C@@]12C=C[C@H](O)[C@@](C)(C(=O)O1)[C@H]2[C@@H]3C(=O)O (10 µM) | -0.0765 | 109% (inactive)

Row | SMILES | morphology score [1] | SARS-CoV-2 infection rate [2]
41 | CCN[C@@H](C)Cc1cccc(C(F)(F)F)c1 [dexfenfluramine] (10 µM) | -0.224 | 112% (inactive)
42 | O=C(/C=C/c1ccccc1)NC(NC(=S)Nc1cccc2cccnc12)C(Cl)(Cl)Cl (stereo unspecified) [salubrinal] (10 µM) | -0.178 | 108% (inactive)
43 | Cc1c(Cl)cccc1S(=O)(=O)Nc1nc(CC(=O)N2CCN(C)CC2)cs1 (10 µM) | -0.053 | 110% (inactive)
44 | Oc1ccc(C2CNCCc3c2cc(O)c(O)c3Cl)cc1 (stereo unspecified) [fenoldopam] (10 µM) | 0.226 | 95% (inactive)
45 | Cc1cc(C)c(CNC(=O)c2cc(-c3ccc(CN4CCOCC4)cc3)cc3c2cnn3C2CCCC2)c(=O)[nH]1 (10 µM) | -0.13 | 110% (inactive)
46 | CCN1CCN(Cc2ccc(C(=O)Nc3ccc(C)c(Oc4ccc5c(c4)CC(=O)N5)c3)cc2C(F)(F)F)CC1 (0.833333 µM) | 0.0277 | 104% (inactive)
47 | O=C1CCC[C@@H]2[C@H]3C[C@@H](CN12)[C@@H]1CCCCN1C3 [lupanine] (10 µM) | -0.065 | 102% (inactive)
48 | Cc1onc(O)c1C[C@@H](N)C(=O)O (racemic) (10 µM) | 0.0374 | 104% (inactive)
49 | O=C(O)CCC(=O)c1ccc(-c2ccccc2)cc1 [fenbufen] (10 µM) | -0.0471 | 104% (inactive)
50 | C[C@@H]1CN(c2c(F)c(F)c3c(=O)c(C(=O)O)cn(C4CC4)c3c2F)C[C@H](C)N1 [orbifloxacin] (10 µM) | 0.149 | 96.5% (inactive)
51 | CCC(CC)Nc1nc(C)c(-c2ccc(OC(F)(F)F)cc2OC)nc1OC (10 µM) | 0.2 | 86.5% (inactive)
52 | O=C(c1ccc2nccnc2c1)N1CCCCC1 [ampalex] (10 µM) | -0.0456 | 104% (inactive)
53 | CC(C)(C)OC(=O)N[C@H]1CCCCC/C=C\[C@@H]2C[C@@]2(C(=O)NS(=O)(=O)C2CC2)NC(=O)[C@@H]2C[C@@H](OC(=O)N3Cc4cccc(F)c4C3)CN2C1=O [danoprevir] (10 µM) | -0.0154 | 114% (inactive)
54 | CC(O)(C(=O)Nc1ccc(S(=O)(=O)c2ccccc2)cc1)C(F)(F)F (stereo unspecified) (10 µM) | 0.347 | 78% (inactive)
55 | O=c1c(-c2ccc(O)cc2)coc2c([C@@H]3O[C@H](CO)[C@@H](O)[C@H](O)[C@H]3O)c(O)ccc12 [puerarin] (10 µM) | 0.0648 | 98.5% (inactive)
56 | CCc1c2c(nc3ccc(O)cc13)-c1cc3c(c(=O)n1C2)COC(=O)[C@]3(O)CC (0.833333 µM) | -0.131 | 116% (inactive)
57 | Cc1nccc2[nH]c(=O)ccc12 [medorinone] (10 µM) | 0.145 | 96.5% (inactive)
58 | COc1ccc(S(=O)(=O)N(C(C)=O)c2ccccc2/C=C/c2cc[n+]([O-])cc2)cc1 (10 µM) | -0.108 | 93.5% (inactive)
